Experimental data from PubChem BioAssay (NCATS).
Inconclusive results are not listed. Calls of active or inactive are those of the source. Calls follow the shape of the dose curve; as a rule, active = well fitted inhibition curve with a large enough effect; inconclusive = small, poorly fitted or top-dose-only effect; inactive = flat fitted curve, though single readings scatter.

These compounds were tested on Zika virus NS2B-NS3 protease (assay: Primary screen GU AMC qHTS for Zika virus inhibitors (AID 1347154;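 also: 0% = no-inhibitor control and -100% = no-enzyme control; nearly all actives have a fitted effect of over 70% in size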)). Conditions: Zika NS2B-NS3 unlinked protease, AMC fluorogenic substrate; series mostly up to 54.1 µM; activity change, negative = inhibition: at the top concentration.
Summary of the method: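 Fluorogenic AMC-substrate cleavage by noncovalent NS2B-NS3 protease complex (25 nM, pH 8.0 Tris buffer with Tween 20) followed for 15 minutes at room temperature (~20% conversion). Percent inhibition from ex340/em450 signal change, fitted by 4-parameter Hill equation.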

| Compound | activity change, negative = inhibition |
| --- | --- |
| O=c1[nH]c(=O)c2ccccc2o1 | -5.12% (inactive) |
| CCN[C@H]1CN(CCCOC)S(=O)(=O)c2sc(S(N)(=O)=O)cc21 | 1.78% (inactive) |
| NC(=O)N[C@@H](CCC(=O)O)C(=O)O | -2.22% (inactive) |
| CCCCOC(=O)c1ccc(N)cc1 | 0.602% (inactive) |
| Nc1ccc(S(=O)(=O)c2ccc(N)cc2)cc1 | -2.42% (inactive) |
| CCOC(N)=O | -4.18% (inactive) |
| CCN(CC)CCc1nc(-c2ccccc2)no1 | -1.69% (inactive) |
| Cc1cccc(Nc2ccccc2C(=O)O)c1C | -2.51% (inactive) |
| O=C(Cn1ccnc1[N+](=O)[O-])NCCO | -2.36% (inactive) |
| Nc1ncnc(Nc2ccccc2)n1 | -3.33% (inactive) |
| Cc1ccccc1N=Nc1ccc(N=Nc2c(O)ccc3ccccc23)c(C)c1 | -4.01% (inactive) |
| Nc1ccc(C(=O)Oc2ccccc2)c(O)c1 | -3.07% (inactive) |
| C1CCN2C[C@@H]3C[C@@H](CN4CCCC[C@@H]34)[C@H]2C1 | 4.22% (inactive) |
| CCCCCCCCCCCCCCCCCCO | 0.409% (inactive) |
| CC(C)c1cc2c(cc1S(=O)(=O)O)[C@@]1(C)CCC[C@@](C)(C(=O)O)[C@@H]1CC2 | -2.63% (inactive) |
